Experimental data: PubChem BioAssay AID488 (PCMD, 2006)
Screen size: about 62,000 compounds; about 40 (0.06%) were called active. No stated cut-off is given here; in the data, active means inhibition above about 22% (passing the limit was not always enough); inconclusive means no clear call, values can overlap the other calls. Many of the other results were omitted from the sample, so actives are more common in it than they were.

What follows are compounds tested against Cathepsin B (Homo sapiens) (UniProt P07858) (assay: cathepsin B inhibitors from pooled compounds, primary screen, biochemical, compound mixtures, AMC fluorescence (AID 488;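 further: 0% = enzyme without compound and 100% = no enzyme blank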)). Conditions: Purified cathepsin B, AMC dipeptide fluorescence, hits give high values,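 ten-compound pools at 5 µM per compound and 50 µM total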.

inhibition, active:
CC(C)C[C@H](NC(=O)[C@@H]1O[C@H]1C(=O)O)C(=O)NCCCCN=C(N)N 99.7%

inhibition, inactive:
O=C(NCc1ccco1)c1cc(-c2cccnc2)nc2ccc(Cl)cc12 -4.83%
Cc1cc(NC(=O)COC(=O)c2ccc(F)c(S(=O)(=O)N3CCOCC3)c2)no1 5.21%
CCC1Oc2ccc(Cl)cc2N(CC(=O)O)C1=O (stereo not given) 4.82%
CC(=O)Nc1cc(C(=O)O)ccc1S(=O)(=O)c1ccc(Cl)cc1 -0.3%
CCNc1nc(SCCOc2ccccc2)nc(N(C)C)n1 3.91%
CCN(CC)C(=O)c1sc(NC(=O)c2ccco2)c(C#N)c1C 7.73%
CCn1c(=O)cc(SCC(=O)NCc2ccc3c(c2)OCO3)c2ccccc21 1.53%
Cn1c(=O)cc(SCC(=O)N2CCN(C(=O)c3ccco3)CC2)c2ccccc21 2.19%
Nc1nonc1-c1nc2ccccc2n1CCC(=O)O 23.8%
COC(=O)Nc1ncc(CN2C(=O)c3ccccc3C2=O)s1 -2.69%
Cc1noc(C)c1S(=O)(=O)Nc1ccc(C(=O)O)cc1 5.64%
CCOC(=O)c1ccc2[nH]c(C)c(CN3CCN(C)CC3)c(=O)c2c1 6.62%
CC1CCCN(Cc2nc3c(c(=O)n(C)c(=O)n3C)n2Cc2cccc3ccccc23)C1 (stereo not given) 1.14%
COc1ccccc1C(=O)C(O)c1ccccc1OC (stereo not given) 1.43%
C=CCn1c(N)c(C(=O)OCC(C)C)c2nc3ccccc3nc21 -4.76%
Cc1ccc(C2c3c(oc4ccc(C)cc4c3=O)C(=O)N2CCCN2CCOCC2)cc1 (stereo not given) 3.25%
O=C(CC1Nc2ccccc2NC1=O)Nc1ccccc1 (stereo not given) 2.4%
CC(C)C(c1nnnn1Cc1ccccc1)N1CCC(C(N)=O)CC1 (stereo not given) -1.51%
O=C(CSc1nnnn1-c1ccc2c(c1)CCC2)Nc1ccc2c(c1)OCCO2 0.15%
Cc1ccc(C(C(=O)NC2CCCC2)N(Cc2ccco2)C(=O)CCC(=O)Nc2ccccn2)cc1 (stereo not given) 3.21%
O=c1c2c(nc3n1CCCCC3)sc1c(O)cccc12 5.69%
C=C1c2cc(CC)ccc2NC(=O)N1c1ccc(C)cc1 5.66%
O=C1c2oc3ccc(Br)cc3c(=O)c2C(c2cccc(F)c2)N1CCO (stereo not given) -5.69%
COc1ccc(OC)c(C(=O)CSc2nnc(-c3cccs3)o2)c1 -2.44%
Cc1ccc2nc(NCCCNC(=O)c3cnccn3)c(C#N)cc2c1 1.1%
CC1Cc2cc(/C(O)=C3\C(=O)C(=O)N(CCN4CCOCC4)C3c3ccccc3F)ccc2O1 (stereo not given) 3.23%
CCOC(=O)N1CCC(C(N)=O)CC1 7.54%
CS(=O)(=O)c1ccc2nc(NC(=O)C3C4C=CC(C4)C3C(=O)O)sc2c1 (stereo not given) 0.27%
CCCC(=O)C1=C(N(C)c2ccccc2)CC(C)(C)C(C(=O)OC)C1=O (stereo not given) 6.7%
NC(=O)CSC1=Nc2ccccc2C2=NC(CCC(=O)NCc3ccc(F)cc3)C(=O)N12 (stereo not given) 0.205%
CN(C(=O)c1ccccn1)c1nnc(-c2ccccn2)s1 4.35%
COc1ccc(C)c(Cn2c(-c3nonc3N)nc3ccccc32)c1 19.5%
CC(C)c1ccc(-c2nn[nH]n2)cc1 4.54%
c1ccc2c(c1)OCC(c1nn3cnnc3s1)O2 (stereo not given) -2.62%
O=C1CC(c2ccccc2)C(=O)N1c1cccc(O)c1 (stereo not given) -1.1%
COc1ccc(NC(=O)Nc2cccc3cccnc23)cc1 3.29%
Cc1ccc(C)c(S(=O)(=O)n2cnc3ccccc32)c1 -4.15%
c1csc(-c2cn3c(n2)SCC3)c1 0.03%
CCOc1ccc(N=C2SC(C(=O)O)CC(=O)N2C)cc1 (stereo not given) -1.85%
Cc1cccc(NC(=O)C2CCN(S(=O)(=O)c3cccc4cccnc34)CC2)c1 4.24%
Cc1ccc2cc3cc(C(=O)N4CCCCCC4)oc3nc2c1 3.89%
Cn1c(=O)c2c(n(Cc3ccccc3)c1=O)NC(=O)C2CC(=O)N1CCc2ccccc2C1 (stereo not given) 0.76%
C=CCn1c(SCc2csc(C)n2)nc2scc(-c3ccc(C)o3)c2c1=O 5.42%
CN(C)/C=C/c1c(C#N)c(=O)ncn1Cc1ccccc1 4.44%
